According to PubChem BioAssay AID371 (SRMLSC, 2006):
In all, about 3,300 compounds went through this assay and about 280 (8.5%) were called active. Only a selection was taken, and actives are over-represented in it overall. Values without a mark were called inactive.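 The calls were made as follows: active = mean growth inhibition over the two runs of 50% or more; inactive = mean growth inhibition under 50%.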

Assay: A549 NSCLC cell proliferation inhibitors – ATP luminescence, human non-small cell lung line, primary screen (AID 371);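 also: compound exposure lasted 72 h before the ATP read; 0% = untreated cell signal and 100% = no luminescence left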
Settings: at 10 µM, hits give high values

In order of falling growth inhibition:
1. CCCOc1ccc2nc(NC(=O)OC)[nH]c2c1  48.4%
2. Fc1ccccc1-c1nc(N2CCCCC2)c2ccccc2n1  47.5%
3. C#CCSC1=C(C#N)C(c2cccs2)C(C(=O)OCC)=C(C)N1 (stereo not drawn)  47.5%
4. O=C(c1ccc(=O)oc1)N1CCN(C(c2ccccc2)c2ccccc2)CC1  41.2%
5. Nc1c(Br)cc2oc(-c3ccccc3)nc2c1Br  31.4%
6. CCSC1=C(C#N)C(c2cccs2)C(C(=O)OC)=C(C)N1 (stereo not drawn)  30.4%
7. Clc1ccc(Cn2c(CN3CCCC3)nc3ccccc32)cc1  29.6%
8. Cc1oc2cc(O)ccc2c(=O)c1-c1cnn(-c2ccccc2)c1  28.4%
9. c1ccc2c(N3CCCCC3)nc(N3CCCCC3)nc2c1  25.8%
10. COCCn1c(N)c(C(=O)NCC2CCCO2)c2nc3ccccc3nc21 (stereo not drawn)  23.5%
11. C=CCN(CC=C)c1nc2ccccc2nc1C(C#N)C(=O)OC(C)C (stereo not drawn)  23.2%
12. CC(O)CNc1nc2c(c(=O)n(C)c(=O)n2C)n1Cc1cccc(C(F)(F)F)c1 (stereo not drawn)  22.2%
13. COc1ccc2c(c1)nc(N)n2Cc1ccccc1  21.8%
14. COc1ccc(C2C(C#N)=C(C)NC3=C2C(=O)c2ccccc23)cc1 (stereo not drawn)  19.6%
15. Cc1nc(SCC(=O)Nc2ccc3c(c2)OCO3)c(C#N)c2c1CCCC2  18.5%
16. O=C(CCC1CCCC1)N1CCC(N2CCN(c3ccccc3)CC2)CC1  17.9%
17. Cc1nc(N2CCN(Cc3ccccc3)CC2)c(C#N)c2c1COC(C)(C)C2  17.5%
18. COc1ccc(-c2nnc3sc(-c4c(OC)cccc4OC)nn23)cc1  16.6%
19. COc1cc2nc(N3CCN(C(=O)C4CCCO4)CC3)nc(N)c2cc1OC (stereo not drawn)  15.4%
20. CCOc1ccc(-n2c3nc4ccccc4nc3c3c(=O)n(Cc4ccco4)cnc32)cc1  14.6%
21. Cn1c(=O)oc2cc(C(=O)c3ccccc3)ccc21  13.3%
22. CC(C)Cn1cnc2c(c1=O)c1nc3ccccc3nc1n2Cc1ccc2c(c1)OCO2  12.6%
23. CCCCc1nc2n[nH]c(N)c2c2c1CCCC2  12.1%
24. COC(=O)c1ccccc1NC(=O)C1COc2ccccc2O1 (stereo not drawn)  11.9%
25. CC(C)C1Cc2c(C#N)c(N)n(C)c(=S)c2CO1 (stereo not drawn)  11.2%
26. CC(=O)Nc1ccc(Oc2ccc3nc(C)[nH]c3c2)cc1  10.6%
27. O=C(Nc1ccc2c(c1)OCO2)c1cc2n(n1)C(C(F)(F)F)CC(c1ccccc1)N2 (stereo not drawn)  10.4%
28. COCCCNC(=O)C(C#N)c1nc2ccccc2nc1N1CCCC1 (stereo not drawn)  9.56%
29. COc1ccc(C2(CN(C(C)=O)C(C)=O)CCCC2)cc1OC  9.44%
30. CCCCN(CCCC)c1nc2ccccc2nc1C(C#N)C(=O)NCCCOC (stereo not drawn)  9.29%
31. NC(=O)C1CCN(CCC(=O)Nc2ccc(Br)cc2)CC1  7.48%
32. COc1ccc2[nH]c(C)c(C(=O)CN3CCN(C(=O)c4ccco4)CC3)c2c1  7.48%
33. COC(=O)c1ccccc1OCc1cccc(C)n1  6.89%
34. COc1cccc(-c2nc(N3CCN(Cc4ccccc4)CC3)c3ccccc3n2)c1O  6.86%
35. COc1cccc(/C(O)=C2\C(=O)C(=O)N(c3ccccn3)C2c2ccccc2OC)c1 (stereo not drawn)  6.79%
36. O=C(Oc1ccccc1N1C(=O)CCC1=O)c1ccco1  6.54%
37. Cn1c(=O)n(C)c2cc(C(=O)c3ccccc3)ccc21  5.5%
38. COCCOC(=O)c1c(C)nc(SCC(=O)Nc2ccc(OC)cc2)c(C#N)c1-c1ccco1  5.46%
39. C=C1C2(C(=O)Nc3nccs3)CCC(C2)C1(C)C (stereo not drawn)  5.39%
40. O=C(Nc1ccc2c(c1)OCO2)c1cncc(Br)c1  4.86%
41. CCOC(=O)c1oc2cc(O)cc(C)c2c(=O)c1-c1cscn1  4.18%
42. COc1cc(-n2c3nc4ccccc4nc3c3c(=O)n(Cc4ccco4)cnc32)cc(OC)c1OC  4.1%
43. COc1ccc(OC)c(C2C(C(=O)c3ccco3)=C(O)C(=O)N2CCCN2CCOCC2)c1 (stereo not drawn)  4.05%
44. Cc1nc2sc(C)c(C)c2c(=O)o1  3.93%
45. COC(=O)CCc1c(C)[nH]c(C(=O)OCc2ccccc2)c1C  3.52%
46. Cc1cccc(CN2CCN(C(c3ccccc3)c3ccc(Cl)cc3)CC2)c1 (stereo not drawn)  3.35%
47. COC(=O)c1ccn(C(=O)c2ccc(Cl)cc2)n1  3.19%
48. Nc1c(C(=O)NCC2CCCO2)c2nc3ccccc3nc2n1/N=C/c1ccncc1 (stereo not drawn)  2.51%
49. COC(=O)NCC12CC3CC(C1)CC(CNC(=O)OC)(C3)C2  2.32%
50. COc1ccc(C2C(C#N)=C(N)SC(N)=C2C#N)cc1OC  2.23%
51. COc1cccc(OC)c1OCCN1CCN(C(=O)c2ccco2)CC1  2.2%
52. O=C(NCCCN1CCOCC1)C1(c2ccccc2)CCOCC1  2.07%
53. CCN(CC)CCCN1C(=O)C(=O)/C(=C(/O)c2ccc(OC)cc2)C1c1ccco1 (stereo not drawn)  1.94%
54. OCCOCCN1CCN(C(c2ccccc2)c2ccc(Cl)cc2)CC1 (stereo not drawn)  1.66%
55. CC(NCCc1ccc(O)cc1)C(O)c1ccc(O)cc1 (stereo not drawn)  1.42%
56. CCC(=O)Nc1nc(C)c(Oc2ccccc2)c(=O)[nH]1  1.39%
57. COCCOCCOCCC(=O)NC1CC2CCC1(C)C2(C)C (stereo not drawn)  0.85%
58. Cc1cccc2c1NC(C)CC2C (stereo not drawn)  0.83%
59. CC(=O)NC1(C(F)(F)F)C(=O)Nc2c1c(=O)n(C)c(=O)n2C (stereo not drawn)  0.54%
60. O=C1CCCN1c1ccc(S(=O)(=O)NCc2ccco2)cc1  0.41%
61. Cc1cc(=O)n(CCC(=O)O)c2ccccc12  0.16%
62. COc1cc(-c2nn3c(-c4ccco4)nnc3s2)cc(OC)c1OC  0.05%
63. CCOC(=O)C1=C(N)N2C(=O)CSC2=C(C(=O)OC)C1  -0.01%
64. O=C(O)c1cc2n(n1)C(C(F)(F)F)CC(c1ccccc1)N2 (stereo not drawn)  -0.01%
65. CCOc1ccc(/C(O)=C2/C(=O)C(=O)N(CCN(C)C)C2c2ccccc2)cc1Cl (stereo not drawn)  -0.75%
66. Cc1cc(Cl)ccc1OCC(=O)OC(C)C(=O)N(C)C (stereo not drawn)  -0.96%
67. CCCCCn1c2nc3ccccc3nc2c2c(=O)n(CC(C)C)cnc21  -1.51%
68. COc1ccc(OC)c(C2C(C#N)=C(N)Oc3cc(C)n(Cc4ccccn4)c(=O)c32)c1 (stereo not drawn)  -2.3%
69. COc1ccc(N2CC(=O)N(c3ccc(OC)c(OC)c3)CC2=O)cc1OC  -2.72%
70. CC(=O)NCC(=O)OCN1C(=O)c2ccccc2C1=O  -2.75%
71. CCNc1nc(Oc2ccccc2)nc(OC(C)C(=O)OCC)n1 (stereo not drawn)  -2.75%
72. CCOC(=O)c1nc2nc(C)c(Cl)c(=O)n2[nH]1  -2.82%
73. COC(=O)CSc1nc2c(c(=O)n(C)c(=O)n2C)n1CCC(C)C  -2.98%
74. COC(=O)CSc1nc(C)c(Oc2ccccc2)c(=O)[nH]1  -3.23%
75. CC(C)(C#N)C(C)(C)c1nn[nH]n1  -3.48%
76. Cc1cccc(NC(=O)c2c(C)cc(=O)oc2C)n1  -3.57%
77. CCOc1ccc2nc(SCC(=O)Nc3ncccn3)[nH]c2c1  -4.07%
78. CCOC(=O)COc1nc(N(C)C)nc(N(C)C)n1  -5.85%
79. CN1CCN(c2nc3c(c(=O)n(C)c(=O)n3C)n2Cc2cccc3ccccc23)CC1  -7.28%
80. O=C(O)CCCC(=O)Nc1ccn(-c2ccccc2)n1  -9.55%

In the case of COC(=O)Nc1nc2ccc(Sc3ccccc3)cc2[nH]1, the growth inhibition is reported as 81.7% (active).
For COC(=O)Nc1nc2ccc(C(=O)c3ccccc3)cc2[nH]1, the growth inhibition was 55.8% (active).
In the case of CCCSc1ccc2nc(NC(=O)OC)[nH]c2c1, the growth inhibition is reported as 53.2% (active).
For CCCCCCCCNC(C)C(O)c1ccc(SC(C)C)cc1 (stereo not drawn), the growth inhibition was 92.4% (active).
With Cc1cc(C)cc(-n2c3nc4ccccc4nc3c3c(=O)n(Cc4ccco4)cnc32)c1 the growth inhibition was 72.2% (active).
With COc1ccc(OC)c(NS(=O)(=O)c2ccc(N3CCCC3=O)cc2)c1 the growth inhibition was 62.5% (active).
With c1ccc(CN2CCN(c3nc(-c4ccccn4)nc4ccccc34)CC2)cc1 the growth inhibition was 60% (active).
In the case of c1ccc(N2CCN(c3nc(-c4ccccn4)nc4ccccc34)CC2)cc1, the growth inhibition is reported as 64.6% (active).
For CCCN(CCC)c1nc2ccccc2nc1C(C#N)C(=O)OC(C)COC (stereo not drawn), the growth inhibition was 52.1% (active).
With Cc1oc2cc(O)cc(C)c2c(=O)c1-c1cnn(-c2ccccc2)c1 the growth inhibition was 59% (active).
With CCOC(=O)C1=C(C)NC(SCC(=O)Nc2nc(C)cs2)=C(C#N)C1c1cccs1 (stereo not drawn) the growth inhibition was 86.8% (active).
With CNCCCC12CCC(c3ccccc31)c1ccccc12 the growth inhibition was 52.9% (active).
With COc1ccc(CCN2CCC(Nc3nc4ccccc4n3Cc3ccc(F)cc3)CC2)cc1 the growth inhibition was 95.5% (active).
With COc1cc2c(cc1OC)C1(CCCC1)C(N)=C2C#N the growth inhibition was 54.9% (active).
With CN1CCCN(C(c2ccccc2)c2ccc(Cl)cc2)CC1 (stereo not drawn) the growth inhibition was 78.7% (active).
For COc1ccccc1-n1c(N)c(C(=O)NCC2CCCO2)c2nc3ccccc3nc21 (stereo not drawn), the growth inhibition was 52.9% (active).
In the case of COc1cc2nc(N3CCN(C(=O)C4COc5ccccc5O4)CC3)nc(N)c2cc1OC (stereo not drawn), the growth inhibition is reported as 91% (active).
For COc1cc2nc(N3CCN(C(=O)c4ccco4)CC3)nc(N)c2cc1OC, the growth inhibition was 82.5% (active).
